Data published in the supplement of paper PMC4022240.
± gives the standard deviation.

Columns and labels:
Assay in all cases: peptide microarray binding signal (635 nm), min-max normalized on array (fraction of array maximum); higher = stronger binding
[1] = target: T1, HaloTag-ATRX ADD domain (163-292)
T1 chain: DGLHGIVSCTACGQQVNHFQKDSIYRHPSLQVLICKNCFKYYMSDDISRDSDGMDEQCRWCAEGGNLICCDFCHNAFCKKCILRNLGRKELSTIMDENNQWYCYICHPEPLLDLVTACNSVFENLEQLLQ
Procedure, shortened: (§1)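 Two probe formats were used for 1 h at 4°C: biotin-labelled HaloTag reader fusions (10 nM to 1 μM) with streptavidin-Alexa Fluor 647, and rabbit histone antibodies (1:10,000 to 1:2,000) with anti-rabbit Alexa 647. Both were applied to nitrocellulose arrays of histone 13-mer peptide–cellulose conjugates printed in triplicate with a Cy3 tracer and blocked overnight at 4°C. Signal was read at 635 nm and misprints at 532 nm on an Axon GenePix 4000B. Binding signal is expressed as the triplicate-spot mean intensity, min-max scaled for each library.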

[2] = target: HaloTag-ING2 PHD (mouse Ing2 200-280)
Procedure, shortened: as §1

[3] = target: anti-H3K4me3 antibody ab8580
Procedure, shortened: as §1

[4] = target: anti-H3K9me3 antibody ab8898
Procedure, shortened: as §1

[5] = peptide region: H4 38-50, peptide modifications: H4K44me2 H4R45me2s, binder concentration: 1:2,000 dilution
[6] = peptide region: H4 38-50, peptide modifications: H4K44me2 H4R45me2s, binder concentration: 1:10,000 dilution
[7] = peptide region: H4 38-50, peptide modifications: H4K44me1 H4R45me1, binder concentration: 1:2,000 dilution
[8] = peptide region: H4 38-50, peptide modifications: H4K44me1 H4R45me1, binder concentration: 1:10,000 dilution
[9] = peptide region: H4 38-50, peptide modifications: H4K44me2 H4R45cit, binder concentration: 1:2,000 dilution
[10] = peptide region: H4 38-50, peptide modifications: H4K44me2 H4R45cit, binder concentration: 1:10,000 dilution
[11] = peptide region: H4 38-50, binder concentration: 1:2,000 dilution
[12] = peptide region: H4 38-50, binder concentration: 1:10,000 dilution
[13] = peptide region: H4 16-28, peptide modifications: H4R23cit, binder concentration: 1:2,000 dilution
[14] = peptide region: H4 16-28, peptide modifications: H4R23cit, binder concentration: 1:10,000 dilution
[15] = peptide region: H4 16-28, peptide modifications: H4R19me2s, binder concentration: 1:2,000 dilution
[16] = peptide region: H4 38-50, peptide modifications: H4K44me2 H4R45me1, binder concentration: 1:2,000 dilution
[17] = peptide region: H4 38-50, peptide modifications: H4K44me1, binder concentration: 1:2,000 dilution
[18] = peptide region: H4 38-50, peptide modifications: H4K44me1, binder concentration: 1:10,000 dilution
[19] = peptide region: H4 38-50, peptide modifications: H4K44ac, binder concentration: 1:2,000 dilution
[20] = peptide region: H4 38-50, peptide modifications: H4K44ac, binder concentration: 1:10,000 dilution
[21] = peptide region: H4 38-50, peptide modifications: H4K44me3 H4R45me1, binder concentration: 1:2,000 dilution
[22] = peptide region: H4 38-50, peptide modifications: H4K44me3 H4R45me1, binder concentration: 1:10,000 dilution
[23] = peptide region: H4 16-28, peptide modifications: H4R19me2s H4K20me3, binder concentration: 1:2,000 dilution
[24] = peptide region: H4 16-28, peptide modifications: H4R19me2s H4K20me3, binder concentration: 1:10,000 dilution

B1: H4 38-50 A R R G G V Kme2 Rme2s I S G L I (peptide)
chain: ARRGGVKRISGLI
- peptide microarray binding signal ([1]; peptide region: H4 38-50, peptide modifications: H4K44me2 H4R45me2s, binder concentration: 50 nM): 0.00586 ± 0.00025
- peptide microarray binding signal ([1]; peptide region: H4 38-50, peptide modifications: H4K44me2 H4R45me2s, binder concentration: 500 nM): 0.0125 ± 0.00027
- peptide microarray binding signal ([2]; peptide region: H4 38-50, peptide modifications: H4K44me2 H4R45me2s, binder concentration: 10 nM): 0.0175 ± 0.00042
- peptide microarray binding signal ([2]; peptide region: H4 38-50, peptide modifications: H4K44me2 H4R45me2s, binder concentration: 100 nM): 0.0397 ± 0.019
- peptide microarray binding signal [3, 5]: 0.00361 ± 0.00025
- peptide microarray binding signal [3, 6]: 0.00611 ± 0.00033
- peptide microarray binding signal [4, 5]: 0.0037 ± 0.00027
- peptide microarray binding signal [4, 6]: 0.00484 ± 0.00089

B2: H4 38-50 A R R G G V Kme Rme I S G L I (peptide)
chain: ARRGGVKRISGLI
- peptide microarray binding signal ([1]; peptide region: H4 38-50, peptide modifications: H4K44me1 H4R45me1, binder concentration: 50 nM): 0.0377 ± 0.00093
- peptide microarray binding signal ([1]; peptide region: H4 38-50, peptide modifications: H4K44me1 H4R45me1, binder concentration: 500 nM): 0.0199 ± 0.00027
- peptide microarray binding signal ([2]; peptide region: H4 38-50, peptide modifications: H4K44me1 H4R45me1, binder concentration: 10 nM): 0.0751 ± 0.0022
- peptide microarray binding signal ([2]; peptide region: H4 38-50, peptide modifications: H4K44me1 H4R45me1, binder concentration: 100 nM): 0.031 ± 0.0006
- peptide microarray binding signal [3, 7]: 0.00727 ± 0.00021
- peptide microarray binding signal [3, 8]: 0.02163 ± 0.00021
- peptide microarray binding signal [4, 7]: 0.0055 ± 9.8e-05
- peptide microarray binding signal [4, 8]: 0.02058 ± 0.00019

B3: H4 38-50 A R R G G V Kme2 Rcit I S G L I (peptide)
chain: ARRGGVKRISGLI
- peptide microarray binding signal ([1]; peptide region: H4 38-50, peptide modifications: H4K44me2 H4R45cit, binder concentration: 50 nM): 0.00389 ± 6.7e-05
- peptide microarray binding signal ([1]; peptide region: H4 38-50, peptide modifications: H4K44me2 H4R45cit, binder concentration: 500 nM): 0.00743
- peptide microarray binding signal ([2]; peptide region: H4 38-50, peptide modifications: H4K44me2 H4R45cit, binder concentration: 10 nM): 0.007102 ± 3.2e-05
- peptide microarray binding signal ([2]; peptide region: H4 38-50, peptide modifications: H4K44me2 H4R45cit, binder concentration: 100 nM): 0.0109 ± 0.00033
- peptide microarray binding signal [3, 9]: 0.00136 ± 0.00012
- peptide microarray binding signal [3, 10]: 0.00177 ± 2.9e-05
- peptide microarray binding signal [4, 9]: 0.00104 ± 2.9e-05
- peptide microarray binding signal [4, 10]: 0.0011 ± 2.9e-05

B4: H4 38-50 A R R G G V K R I S G L I (peptide)
chain: ARRGGVKRISGLI
- peptide microarray binding signal ([1]; peptide region: H4 38-50, binder concentration: 50 nM): 0.00398 ± 0.00022
- peptide microarray binding signal ([1]; peptide region: H4 38-50, binder concentration: 500 nM): 0.00614 ± 6.4e-05
- peptide microarray binding signal ([2]; peptide region: H4 38-50, binder concentration: 10 nM): 0.003641 ± 3.4e-05
- peptide microarray binding signal ([2]; peptide region: H4 38-50, binder concentration: 100 nM): 0.0105 ± 0.00039
- peptide microarray binding signal [3, 11]: 0.000434 ± 8.7e-06
- peptide microarray binding signal [3, 12]: 0.000913
- peptide microarray binding signal [4, 11]: 0.000151 ± 1.6e-06
- peptide microarray binding signal [4, 12]: 0.000634 ± 1.2e-05

B5: H4 16-28 K R H R K V L Rcit D N I Q G (peptide)
chain: KRHRKVLRDNIQG
- peptide microarray binding signal ([1]; peptide region: H4 16-28, peptide modifications: H4R23cit, binder concentration: 50 nM): 0.00241 ± 3.7e-05
- peptide microarray binding signal ([1]; peptide region: H4 16-28, peptide modifications: H4R23cit, binder concentration: 500 nM): 0.00457 ± 0.00023
- peptide microarray binding signal ([2]; peptide region: H4 16-28, peptide modifications: H4R23cit, binder concentration: 10 nM): 0.00597 ± 0.00064
- peptide microarray binding signal ([2]; peptide region: H4 16-28, peptide modifications: H4R23cit, binder concentration: 100 nM): 0.00291 ± 0.00024
- peptide microarray binding signal [3, 13]: 0.000925 ± 1.6e-05
- peptide microarray binding signal [3, 14]: 0.002 ± 0.00019
- peptide microarray binding signal [4, 13]: 0.000544 ± 6.6e-05
- peptide microarray binding signal [4, 14]: 0.00115

B6: H4 16-28 K R H Rme2s K V L R D N I Q G (peptide)
chain: KRHRKVLRDNIQG
- peptide microarray binding signal ([1]; peptide region: H4 16-28, peptide modifications: H4R19me2s, binder concentration: 500 nM): 0.000524 ± 1.4e-05
- peptide microarray binding signal ([2]; peptide region: H4 16-28, peptide modifications: H4R19me2s, binder concentration: 100 nM): 0
- peptide microarray binding signal [3, 15]: 0.000491 ± 9.2e-05
- peptide microarray binding signal [4, 15]: 3.02e-05 ± 3.4e-07

B7: H4 38-50 A R R G G V Kme2 Rme I S G L I (peptide)
chain: ARRGGVKRISGLI
- peptide microarray binding signal ([1]; peptide region: H4 38-50, peptide modifications: H4K44me2 H4R45me1, binder concentration: 500 nM): 0.00233 ± 8.5e-05
- peptide microarray binding signal ([2]; peptide region: H4 38-50, peptide modifications: H4K44me2 H4R45me1, binder concentration: 100 nM): 0.00361 ± 0.00019
- peptide microarray binding signal [3, 16]: 0.000491 ± 1.3e-05
- peptide microarray binding signal [4, 16]: 0.000347 ± 9.2e-06

B8: H4 38-50 A R R G G V Kme R I S G L I (peptide)
chain: ARRGGVKRISGLI
- peptide microarray binding signal ([1]; peptide region: H4 38-50, peptide modifications: H4K44me1, binder concentration: 50 nM): 0.00765 ± 0.00015
- peptide microarray binding signal ([1]; peptide region: H4 38-50, peptide modifications: H4K44me1, binder concentration: 500 nM): 0.0147 ± 0.0013
- peptide microarray binding signal ([2]; peptide region: H4 38-50, peptide modifications: H4K44me1, binder concentration: 10 nM): 0.01074 ± 8.4e-05
- peptide microarray binding signal ([2]; peptide region: H4 38-50, peptide modifications: H4K44me1, binder concentration: 100 nM): 0.0234 ± 0.0011
- peptide microarray binding signal [3, 17]: 0.00691 ± 0.00072
- peptide microarray binding signal [3, 18]: 0.00719 ± 0.00029
- peptide microarray binding signal [4, 17]: 0.00751 ± 0.0003
- peptide microarray binding signal [4, 18]: 0.00703 ± 0.0019

B9: H4 38-50 A R R G G V Kac R I S G L I (peptide)
chain: ARRGGVKRISGLI
- peptide microarray binding signal ([1]; peptide region: H4 38-50, peptide modifications: H4K44ac, binder concentration: 50 nM): 0.00298 ± 0.00042
- peptide microarray binding signal ([1]; peptide region: H4 38-50, peptide modifications: H4K44ac, binder concentration: 500 nM): 0.002238 ± 1.9e-05
- peptide microarray binding signal ([2]; peptide region: H4 38-50, peptide modifications: H4K44ac, binder concentration: 10 nM): 0.00477 ± 0.00013
- peptide microarray binding signal ([2]; peptide region: H4 38-50, peptide modifications: H4K44ac, binder concentration: 100 nM): 0.00751 ± 0.00045
- peptide microarray binding signal [3, 19]: 0.00347 ± 0.0006
- peptide microarray binding signal [3, 20]: 0.00251 ± 5.9e-05
- peptide microarray binding signal [4, 19]: 0.00142 ± 3.6e-05
- peptide microarray binding signal [4, 20]: 0.00138 ± 4.9e-05

B10: H4 38-50 A R R G G V Kme3 Rme I S G L I (peptide)
chain: ARRGGVKRISGLI
- peptide microarray binding signal ([1]; peptide region: H4 38-50, peptide modifications: H4K44me3 H4R45me1, binder concentration: 50 nM): 0.002821 ± 2.4e-05
- peptide microarray binding signal ([1]; peptide region: H4 38-50, peptide modifications: H4K44me3 H4R45me1, binder concentration: 500 nM): 0.00524 ± 8.9e-05
- peptide microarray binding signal ([2]; peptide region: H4 38-50, peptide modifications: H4K44me3 H4R45me1, binder concentration: 10 nM): 0.0104 ± 0.0012
- peptide microarray binding signal ([2]; peptide region: H4 38-50, peptide modifications: H4K44me3 H4R45me1, binder concentration: 100 nM): 0.0257 ± 0.006
- peptide microarray binding signal [3, 21]: 0.00143 ± 5.5e-05
- peptide microarray binding signal [3, 22]: 0.001655 ± 1.6e-05
- peptide microarray binding signal [4, 21]: 0.000951
- peptide microarray binding signal [4, 22]: 0.000865 ± 9e-06

B11: H4 16-28 K R H Rme2s Kme3 V L R D N I Q G (peptide)
chain: KRHRKVLRDNIQG
- peptide microarray binding signal ([1]; peptide region: H4 16-28, peptide modifications: H4R19me2s H4K20me3, binder concentration: 50 nM): 0.006019 ± 4.1e-05
- peptide microarray binding signal ([1]; peptide region: H4 16-28, peptide modifications: H4R19me2s H4K20me3, binder concentration: 500 nM): 0.00524 ± 0.00012
- peptide microarray binding signal ([2]; peptide region: H4 16-28, peptide modifications: H4R19me2s H4K20me3, binder concentration: 10 nM): 0.01444 ± 0.00013
- peptide microarray binding signal ([2]; peptide region: H4 16-28, peptide modifications: H4R19me2s H4K20me3, binder concentration: 100 nM): 0.0125 ± 0.00075
- peptide microarray binding signal [3, 23]: 0.0051 ± 0.00088
- peptide microarray binding signal [3, 24]: 0.00451 ± 0.0013
- peptide microarray binding signal [4, 23]: 0.00438 ± 0.0021
- peptide microarray binding signal [4, 24]: 0.00663 ± 0.00022
